Sensor-assay potency score (higher = more potent) data for 17 sequences are collected here from the OligoGym collection.
Note: reference of the scale not given here.

The target in one experiment is DHX35. The experiment in a line: pooled miR-30 sensor sort-seq; sequence = guide strand. The note with it: shRNA.
As to TTCATTCGTAGAGACATGCTTG, the sensor-assay potency score (higher = more potent) was 0.0862.

The sequence TTGAAACTTGACAAGAAGCTTT returned a sensor-assay potency score (higher = more potent) of 0.0953.

For the sequence TAGATAAAAGATATCCACCGGA, the sensor-assay potency score (higher = more potent) is -0.104.

In turn, ATAAGGGTTGTAAACAACCGTT yielded a sensor-assay potency score (higher = more potent) of -1.1.

In the case of TAGAATGAAACCTCGCTGCATT, the sensor-assay potency score (higher = more potent) was -0.528.

A further experiment concerns the target DICER1. The description is as above. Conditions: shRNA.
TTTTCTTTACAAAAGCTCCTGA: the sensor-assay potency score (higher = more potent) amounted to 0.34.

In the case of TTCCACAGTGACTCTGACCTTC, the sensor-assay potency score (higher = more potent) was 0.615.

The sequence TATAAATCTGATATGTTCCTGA displayed a sensor-assay potency score (higher = more potent) of 0.759.

As for TTAGATTGAACATAGGATCGAT, the sensor-assay potency score (higher = more potent) turned out to be 0.532.

The sequence TTATTCTTGAATCTGTAGTTGA came in with a sensor-assay potency score (higher = more potent) of 0.19.

The sequence TGTAACTTCGACCAACACCTTT returned a sensor-assay potency score (higher = more potent) of -0.933.

With TAGATTGAACATAGGATCGATA, the sensor-assay potency score (higher = more potent) is -1.08.

The sequence TTTGATTGTAAGAAAGACCATT came in with a sensor-assay potency score (higher = more potent) of -0.387.

TTGACCAAGAACACCGTCCTTT had a sensor-assay potency score (higher = more potent) of 0.276.

TTATTTTGTCTGTATCCGCTAA registered a sensor-assay potency score (higher = more potent) of -0.197.

Regarding TTAAAGTAGAATCTCTTTCTTT, the sensor-assay potency score (higher = more potent) worked out at 0.229.

On to TTGTTTTATAATATTCTGCAAA, for which the sensor-assay potency score (higher = more potent) is -0.989.
